Most compounds without a hit are left out; they make up all but 2.8% or so of the library.
IP6K1 inhibitor: IP6K1 kinase inhibition; Q92551; IP6K1 kinase, ADP-Glo luminescence, 2 h; hits give low values; activity change, % (series mostly up to about 58 µM); hit rate 0.81% among 140,000; in the data active means activity change below about -25%
Target sequence (Q92551 whole entry, looked up): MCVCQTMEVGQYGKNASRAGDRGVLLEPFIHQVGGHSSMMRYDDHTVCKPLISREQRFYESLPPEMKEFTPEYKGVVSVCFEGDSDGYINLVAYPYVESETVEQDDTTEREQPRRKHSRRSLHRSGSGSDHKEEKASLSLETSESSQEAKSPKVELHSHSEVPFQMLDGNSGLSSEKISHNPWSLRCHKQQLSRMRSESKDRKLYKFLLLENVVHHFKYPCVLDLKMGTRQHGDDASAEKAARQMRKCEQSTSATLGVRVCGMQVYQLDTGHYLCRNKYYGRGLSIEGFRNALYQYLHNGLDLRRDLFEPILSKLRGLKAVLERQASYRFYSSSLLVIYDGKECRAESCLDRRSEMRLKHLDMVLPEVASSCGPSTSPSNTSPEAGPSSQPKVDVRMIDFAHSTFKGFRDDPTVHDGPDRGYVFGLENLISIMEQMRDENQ
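ADP-Glo luminescence measures ADP made by human IP6K1 during a 2 h RT reaction with ATP/IP6 (mix at 1.3 mM/130 uM); top library doses 57.5 and 19.1 uM final.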
SNCA expr inh: SNCA gene expression inhibition; Potency, µM (titrated, usually from 57.2 µM), usual class: inhibitors; AID 1671194; hit rate 0.17% among 140,000; HEK-293 SNCA-luciferase knock-in, luminescence, 24 h; further: nearly all actives have a fitted effect of over 45% in size
KDM5B inhibitor: inhibitors of human KDM5B histone demethylase. Q9UGL1. KDM5B demethylase, FDH-coupled NADH fluorescence (FDH is formaldehyde dehydrogenase). Potency, µM (doses to about 57.7 µM), most hits filed as inhibitors. hit rate 2.6% among 220,000. AID 1347165; further: nearly all actives have a fitted effect of over 70% in size
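Compound dilutions met 200 nM (final) KDM5BΔAP for 10 min at room temperature before substrate addition. The substrate mix held 12.5 µM H3K4me3 with cofactors 25 µM α-ketoglutarate and 50 µM Fe²⁺. NADH signal gain over 30 min defined activity.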
HEK293 viab: counter-screen for SNCA expression inhibitors: cell viability. Potency, µM (series often up to 57.1 µM), most hits filed as cytotoxic. hit rate 0.12% among 150,000. AID 1671193. HEK-293-SNCA-luc viability, GF-AFC fluorescence, 24 h; further: nearly all actives have a fitted effect of over 30% in size
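Cytotoxicity counterscreen: after 24 h compound treatment of genome-edited SNCA-luciferase HEK-293 cells, live-cell protease substrate GF-AFC read by fluorescence after 30 min; activity scaled between DMSO (0%) and medium-only (-100%), curves Hill-fitted.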
Numbers stand for hits; 0 = inactive; ? = inconclusive; - = not tested or not shown; ! = not active in a repeat. Unless noted, the call rests on the fitted dose curve; in most records, active means well fitted curve in the direction sought with a large enough effect; inconclusive means small, poorly fitted or top-dose-only effect, or another doubt; inactive means no such curve, though single readings can be large; an effect the other way counts as inactive or inconclusive.

SMILES | IP6K1 inhibitor | SNCA expr inh | KDM5B inhibitor | HEK293 viab
COc1ccc(OCc2ccc(-c3nc(C#N)c(N4CCN(c5cccc(Cl)c5)CC4)o3)o2)cc1 | 0 | 0 | 0 | 0
C=CCN(CC=C)Cc1nnc2cc(-c3nc(-c4ccccc4)no3)ccn12 | 0 | 0 | 25.1µM | 0
O=C1NCCCCCCN(Cc2cccc(OC(F)(F)F)c2)[C@H]2CCC[C@@H]12 | 0 | 0 | 5.62µM | 0
COCCNC(=O)c1ccc2c(c1)N(C)C(CC(=O)NC1CCC1)CO2 (configuration not stated) | 0 | 0 | 28µM | 0
COC(=O)c1c(SC)nc2ccccc2c1OCc1ccc(Br)cc1 | 0 | ? | 0 | 0
O=C(NCc1ccccc1)c1ccc2oc(-c3ccncc3)nc2c1 | 0 | 0 | - | 0
COCCN1C(=O)c2ccccc2C(C(=O)NCc2ccccc2OC)C12CCCC2 (configuration not stated) | 0 | 0 | 17.8µM | 0
COCCNC(=O)c1cc(Br)cn2ccnc12 | 0 | 0 | 40µM | 0
CCn1ccc2c(CN3CCC4(CCCN(CCOC)C4=O)C3)cccc21 (configuration not stated) | 0 | 0 | 28µM | 0
CN1CCN(Cc2ccc(NC(=O)Nc3ccc(Oc4cc(NC(=O)C5CC5)ncn4)cc3)cc2C(F)(F)F)CC1 | 0 | 0.482µM | - | ?
COCCN[C@@H]1C[C@@H]2c3[nH]c4ccccc4c3C[C@@H](C(=O)OC)N2[C@H](c2ccc(F)c(F)c2)C1 | 0 | 0 | 12.6µM | 0
COc1ccc(C(=O)N2CCc3ccc(C(=O)NCc4ccccc4)cc32)cc1 | 0 | 0 | 0 | 0
O=C(COc1ccc(F)cc1Cl)NCc1cccc(NC(=O)C2CC2)c1 | - | - | 0 | -
CCN(CC)CCNC(=O)c1ccsc1 | - | - | 0 | -
CC(=O)Oc1c(-c2ccc(NC(=O)C3CC3)cc2)c(-c2ccc3c(c2)OCO3)nn1-c1cccc(C)c1 | 0 | 0 | 35.5µM | 0
Cc1ccc(S(=O)(=O)N2CCCC(CCC(=O)N3CCCCC3)C2)cc1 (configuration not stated) | 0 | 0 | 0 | 0
COc1ncccc1-c1nc(-c2c(C)noc2C)cc2cc(C(C)C)oc12 | 0 | 0 | 31.6µM | 0
Cc1ccc2c(C(=O)NCCc3cccs3)cc(NC(=O)C3CCC3)cc2n1 | 0 | 0 | ? | 0
CCC(C)C(=O)N1CCc2sccc2C1CC (configuration not stated) | - | - | 0 | -
Cc1ccc(OC(=O)c2cc(-c3ccccc3)nc3ccc(C)cc23)cc1 | 0 | 0 | 0 | 0
CCOC(=O)c1c(C)[nH]c(CCC(=O)Nc2cc(C)cc(C)c2)c1C | 0 | 0 | 0 | 0
CN1CCN(c2ccc(-c3noc([C@@H]4CCCN4Cc4ccncc4)n3)cn2)CC1 | 0 | 0 | ? | 0
CC(C)c1ccc(-c2nc3c([nH]2)c(=O)n(C)c(=O)n3C)cc1 | - | - | 0 | -
COC[C@@H]1CN(c2cnccn2)C[C@H]1C(=O)NCc1ccc(C)c(C)c1 | 0 | 0 | 18µM | 0
CC(C)(C)CN1CCC2(CC1)CN[S+](=O)([O-])c1cccnc1O2 | 0 | 0 | 0 | 0
SMILES | IP6K1 inhibitor | SNCA expr inh | KDM5B inhibitor | HEK293 viab
Cc1cc(CNc2ccc(-c3nc(CCCc4ccccc4)no3)cn2)no1 | 0 | 0 | 28.2µM | 0
CN1Cc2nc(-c3ccc4c(c3)OCO4)ccc2OCC1=O | 0 | 0 | 32µM | 0
c1cn(-c2ccc(OCC3CCCO3)cc2)c(-c2cc3n(n2)CCNC3)n1 (configuration not stated) | 0 | 0 | ? | 0
Cc1ccc(CN2C(=O)NC3(CCCN(C(=O)c4ccccc4F)C3)C2=O)cc1 (configuration not stated) | 0 | 0 | 0 | 0
COc1ccc(/C=C/c2ccc3c(c2)C(=O)N2CC[C@H](NC(=O)CCC(=O)O)[C@H]2C(=O)N3)cc1 | 0 | 0 | 28.2µM | 0
CC(C)C1CN(c2cncc(C(=O)N3CCCC3)n2)CCC(=O)N1CC1CC1 (configuration not stated) | 0 | 0 | 28µM | 0
O=C(NC1CCN(c2cc(-c3cccs3)[nH]n2)C1)c1cccc(OC(F)(F)F)c1 (configuration not stated) | 0 | 0 | 5µM | 0
Cn1cccc1C(=O)N1CCC2(CCCN(c3ccncc3)C2)CC1 | - | 0 | - | 0
Cc1c(-c2ccc(F)cc2)[nH]c2ccc(CNC(=O)[C@@H]3CCCO3)cc12 | 0 | 0 | 28µM | 0
COCCN1C(=O)[C@@H]2C[C@@H](CN2Cc2ccccc2)Oc2ccccc21 | 0 | 0 | 0 | 0
O=C(c1ccncc1)N1CCC(N2CC3CC(C2)[C@H]2CCCC(=O)N2C3)CC1 (some centres not stated) | 0 | 0 | 17.8µM | 0
CCCc1noc(-c2cccn3c(CNC(=O)Cc4ccccc4OC)nnc23)n1 | 0 | 0 | 0 | 0
Cc1ccc(/C=C/c2onc(C)c2S(=O)(=O)N2CCC(C(=O)NCc3ccco3)CC2)cc1 | 0 | 0 | ? | 0
